Experimental data reported in PubChem BioAssay AID709 (SRMLSC, 2007).
In all, about 65,000 compounds went through this assay and about 3,600 (5.5%) were called active.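 Rule for the calls: active = at 10 µM, mean starting fluorescence two-fold or more over control wells; inactive = the rest.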 The entries come from a sample that favours actives as a whole.

Assay: intrinsic fluorescence of library compounds, ex339/em460 – biochemical, MLSMR library, data from DPM-DC assay, artefact control, profiling panel (AID 709);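 note: signal is the first read of a kinetic run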
Conditions: compound autofluorescence, ex339/em460 nm, NADH buffer; at 10 µM; active compounds read high; 1 = no-compound wells, NADH background

Compound	fluorescence fold increase
Cc1ccc(-c2c3c(=O)n(C)c(=O)n(C)c3cn2-n2cnnc2)cc1	1.07 (inactive)
CCCCOCCCNC(=O)c1ccccc1OCC	1 (inactive)
CCOc1ccc2[nH]c(=O)c(CN(CCCO)C(C)=O)cc2c1	3.27 (active)
COc1ccc(-c2nnc(SC(C)C#N)o2)cc1 (stereo not drawn)	1.08 (inactive)
CN(c1nc2ccccc2n2c(-c3ccco3)nnc12)S(=O)(=O)c1ccccc1	2.86 (active)
O=C(Nc1cccc(OCC(=O)N2CCOCC2)c1)C1CCCCC1	1.05 (inactive)
Cc1ccc(S(=O)(=O)Nc2ccc3ncccc3c2)cc1	1.18 (inactive)
COc1ccc(C(=O)Nc2nncs2)c(OC)c1	1.05 (inactive)
COC(=O)c1sc(=S)n(-c2ccccc2)c1N	1.02 (inactive)
CCOc1ccc(Cn2nnc(C(=O)Nc3ccc(OC)cc3OC)c2N)cc1	1.25 (inactive)
COc1ccc(CCNC(=O)C2CCN(c3nn4c(=O)cc(C)nc4s3)CC2)cc1OC	1.05 (inactive)
CCOC(=O)c1sc(NC(=O)C(CC)Sc2nccn2C)nc1C (stereo not drawn)	1.08 (inactive)
CCCC(C(=O)NCc1ccco1)N(C(=O)CNS(=O)(=O)c1ccccc1)C1CCCC1 (stereo not drawn)	1 (inactive)
CCOC(=O)c1cc2n(c1C)-c1ccccc1C2=O	1.02 (inactive)
COc1ccc(-c2noc(COc3ccc(Cl)c(C)c3)n2)cc1	1.02 (inactive)
Cc1ccc2[nH]c(=O)c(COC(=O)c3ccccn3)cc2c1	1.42 (inactive)
Cn1c(=NC(=O)c2ccco2)sc2cccc(F)c21	1.85 (inactive)
COc1ccc(-c2cc3ccc(OCc4nn[nH]n4)cc3oc2=O)cc1	3.01 (active)
COc1ccc(-c2nn3c(-c4ccccc4)nnc3s2)cc1OC	1.69 (inactive)
CCOc1ccc2cc(C#N)c(SCC(=O)OC)nc2c1	1.95 (inactive)
CN1CCN(Cc2c(O)ccc3c2oc(=O)c2ccccc23)CC1	1.15 (inactive)
CCOC(=O)c1ccn(-c2nc(-c3ccco3)cc(C(F)(F)F)n2)n1	2.09 (active)

Compound	fluorescence fold increase
COc1ccc2[nH]c3c(=O)n(Cc4ccco4)cnc3c2c1	3.87 (active)
COc1cccc(-c2nnc(N(C)C(=O)c3ccno3)s2)c1	1.38 (inactive)
COc1ccc(CNC2CCCCC2)cc1	1.1 (inactive)
c1ccc(-n2ncc(-c3nn[nH]n3)n2)cc1	1.08 (inactive)
Cc1cc(NC(=O)CSCc2nc(-c3cccc(Cl)c3)oc2C)no1	1.06 (inactive)
CCN(CC)c1ccc2cc(C(=O)O)c(=O)oc2c1	2.71 (active)
O=C(CCN1C(=O)c2ccccc2C1=O)NCCN1CCOCC1	1.02 (inactive)
C=CCc1cccc2cc(C(=O)N3CCN(C(=O)OCC)CC3)c(=O)oc12	1.17 (inactive)
COc1ccc(N(Cc2cc3cc(OC)ccc3[nH]c2=O)S(C)(=O)=O)cc1	3 (active)
CCCCC(=O)Nc1ccc2c(c1)C(=O)NC2=O	2.11 (active)
O=C(CC(NCCN1CCOCC1)C(=O)O)Nc1cccc(Cl)c1 (stereo not drawn)	1.1 (inactive)
CN1c2ccccc2-c2nc3ccccc3n2C1c1ccco1 (stereo not drawn)	2.31 (active)
CCOc1ccc(NC(=O)CCS(=O)(=O)c2cccc3nsnc23)cc1	1.08 (inactive)
CCOC(=O)N1CCN(C(=O)CNC(=O)Cc2ccc(Cl)cc2)CC1	1.08 (inactive)
COc1ccc(CNC(=O)c2cc3c(=O)n4ccccc4nc3n(CC3CCCO3)c2=N)cc1 (stereo not drawn)	1.91 (inactive)
Cc1nc(Nc2ccc3c(c2)OCCO3)c2nnn(Cc3ccccc3Cl)c2n1	2.39 (active)
Cc1ccc(C(=O)NCCNS(=O)(=O)c2ccccc2)cc1	1.02 (inactive)
COc1ccc(-c2cc(C(=O)NC(C(=O)O)C(C)C)c(C)o2)cc1OC (stereo not drawn)	1.05 (inactive)
COc1ccccc1N1CCN(Cc2ccc(OC)c3ccccc23)CC1	1.12 (inactive)
O=c1c2ccccc2oc2nc(C3CCCCC3)n(Cc3ccco3)c(=O)c12	1.14 (inactive)
Cc1cccc2cc(C#N)c(N3CCCC3)nc12	1.58 (inactive)
